According to PubChem BioAssay (NCI):
Compounds without any hit were thinned out: in the full panel of roughly 83,000, 20% have a hit.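 Each cell line was grown in a 96-well plate and treated with one concentration of compound for 48 hours. Values below 10 were considered active.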 A number with no mark means an inactive call. Active and inactive are the calls of the source.

What was measured:
Experiment in all cases: NCI-60 one-dose screen, 48 h (100 = growth as untreated, 0 = no growth, -100 = all killed)
Settings in all cases: 10 µM unless noted
[1] = test system: T-47D breast
[2] = test system: BT-549 breast
[3] = test system: MDA-MB-435 melanoma
[4] = test system: SW-620 colon
[5] = test system: MCF7 breast
[6] = test system: HCT-116 colon
[7] = test system: HCC-2998 colon
[8] = test system: KM12 colon

Compound | growth [1] | growth [2] | growth [3] | growth [4] | growth [5] | growth [6] | growth [7] | growth [8]
CCN1CCN(C(=O)[C@]23CCC(C)(C)C[C@H]2C2=CC[C@@H]4[C@@]5(C)Cc6c([nH]c7ccccc67)C(C)(C)[C@@H]5CC[C@@]4(C)[C@]2(C)CC3)CC1 | 72.6% | 101% | 91.4% | 98.1% | 78.1% | 77.7% | 106% | 86.2%
COc1ccccc1C(=O)Nc1cccc2c1C(=O)C(=O)C=C2 | 98.8% | 96.3% | 96.8% | 94.2% | 81% | 99% | 122% | 99.3%
CCOC(=O)C1=NNC(c2ccc(Cl)cc2)C1C(=O)N1C(=S)NC(=O)C1CC(C)C (stereo not drawn) | 89.1% | 106% | 104% | 95.3% | 91.5% | 97.8% | 121% | 101%
O=C(CSc1nnc(-c2ccc(Cl)cc2)n1-c1ccccc1)Nc1ccc(Br)cc1 | 8.35% (active) | 36.7% | 27.2% | 37.9% | 38.6% | -64.2% (active) | 77.9% | 45.4%
COc1ccc(S(=O)(=O)NCCCNc2nccc(-c3[nH]c(-c4ccccc4)nc3-c3ccc(Cl)c(O)c3)n2)cc1 | 54.4% | 88.3% | 36.9% | 107% | 73.2% | 57.8% | 112% | 77.6%
COc1ccccc1NC1=C(Cl)C(=O)c2nc(C)ccc2C1=O | -44.7% (active) | 83.5% | -86% (active) | -63.1% (active) | -60.4% (active) | -80.6% (active) | 58.9% | 69.4%
O=S(=O)(Nc1ccc2c(c1)OCO2)c1ccc(-c2cnc(C3CC3)o2)cc1 | 31.7% | 42.1% | 0.417% (active) | 21.2% | 22.3% | 19.9% | 73.5% | 23.1%
Nc1ccccc1NC(=O)c1ccc(NC(=O)C/C=C/c2cccnc2)cc1 | 12.2% | 25.1% | 26.3% | 15.7% | 17.4% | -29.3% (active) | 9.69% (active) | 33.2%
COc1ccc(C2CC(c3cccc(Nc4nc(Cl)nc5cc(OC)c(OC)cc45)c3)=Nc3c(N)nc(N)nc3N2)cc1 (stereo not drawn) | 81.7% | 81.4% | 83.5% | 74% | 74.4% | 46.3% | 83.4% | 57.1%
CCN1CCN(Cc2ccc(C(=O)Nc3ccc(C)c(Oc4ccc(-c5[nH]nc6ncnc(N)c56)cc4)c3)cc2C(F)(F)F)CC1 | 100% | 109% | 82% | 115% | 70.6% | 67% | 117% | 21.2%
CCOC(=O)C(=O)CC(=O)N1C(=S)NC(=O)C1CC(C)C (stereo not drawn) | 109% | 87.5% | 99.9% | 106% | 95.8% | 95.4% | 97.8% | 98.8%
NS(=O)(=O)c1ccc(-n2cc(CN3CCNCC3)nn2)cc1 | 107% | 110% | 106% | 109% | 98.9% | 107% | 101% | 105%
CC(C)c1ccc(NCc2cn(-c3ccc(C(=O)O)cc3)nc2-c2cc(C(F)(F)F)cc(C(F)(F)F)c2)cc1 | 71% | 102% | 91% | 86.8% | 75.3% | 84% | 97% | 82.5%
Oc1cccc2ccc(-c3nnc(SCc4ccc(O)c5ncccc45)n3-c3ccccc3)nc12 | 9.55% (active) | 26.1% | 17% | 16.4% | 6.09% (active) | 10.5% | 28.2% | 10.9%
O=C(Cn1c(-c2ccccc2)nc2cc(Cl)c(Cl)cc21)N=Nc1c(O)[nH]c2ccc(Cl)cc12 | 61.5% | 56.2% | 83.2% | 81.9% | 71.8% | 53.4% | 86% | 73.8%
O=C1/C(=C/C=C/c2ccco2)SC(=S)N1c1ccccc1 | 76.8% | 65.2% | 89.1% | 98.9% | 57.4% | 35.3% | 87.3% | 94.4%

Compound | growth [1] | growth [2] | growth [3] | growth [4] | growth [5] | growth [6] | growth [7] | growth [8]
CS(=O)(=O)Nc1cc(-c2ccc3ncc(C#N)c(Nc4cccc(Cl)c4F)c3c2)cnc1Cl | -8.48% (active) | -4.23% (active) | 3.99% (active) | 4.99% (active) | 3.98% (active) | -14.8% (active) | -22.1% (active) | 3.37% (active)
COc1cc(OC)c(/C=C/S(=O)(=O)Cc2ccc(OC)c(NC(=O)CCC(=O)NO)c2)c(OC)c1 | 86.4% | 14.5% | -2.23% (active) | 21.7% | 11.9% | 3.5% (active) | 10.3% | 7.24% (active)
CCN(CC)c1ccc2c(c1)Oc1nc(N)c(C#N)c(N)c1C2Sc1ccc(C)cc1 (stereo not drawn) | -41.8% (active) | 58.8% | -95.5% (active) | -62.5% (active) | -70.7% (active) | -80.2% (active) | -90.2% (active) | -48.8% (active)
CCn1c(SCC(=O)Nc2cccc(C(=O)/C=C/c3ccc(C)cc3)c2)nc2ccccc2c1=O | 70.7% | 93.3% | 75.4% | 51.4% | 19.7% | 10.8% | 78.7% | 77.4%
CC(C)(C)c1ccc(CC(=O)Nc2sc3c(c2C(N)=O)CCC(=O)C3)cc1 | -15.4% (active) | 9.57% (active) | 1.24% (active) | 3.83% (active) | 5.89% (active) | 5.7% (active) | 25.5% | -3.85% (active)
N#Cc1cccc(CN2CCc3ncn(Cc4ccc(Cl)cc4)c(=O)c3C2)c1 | 30.7% | 29.7% | 18.4% | 33.2% | 15.5% | 19.5% | 13.9% | 29.7%
COc1ccc(/C=C(/C)c2ccc3ccc(OC)cc3[o+]2)c(O)c1 | 69.7% | 87.9% | 38% | 30.1% | 30.7% | 50.7% | 114% | 71.6%
Nc1ccccc1NC(=O)c1ccc(NC(=O)C/C=C/c2cccnc2)cn1 | 8.26% (active) | 3.27% (active) | 19% | 14.5% | 5.84% (active) | 4.69% (active) | 9.51% (active) | 26.2%
Cc1ccc2c(c1)C(=O)/C(=C/c1cccc(F)c1)S2 | 101% | 134% | 98.1% | 105% | 73.7% | 105% | 113% | 101%
COC(=O)C1(C)CCC[C@]2(C)[C@H]3C[C@H]4C(C(C)C)=C[C@]3(CC[C@@H]12)[C@H]1[C@@H]4[C@@H](OC(=O)c2ccco2)CC[C@@H]1OC(=O)c1ccco1 (stereo partly drawn) | 98.9% | 99.8% | 104% | 102% | 98.3% | 110% | 108% | 105%
Nc1nc(-c2cccc([N+](=O)[O-])c2)c(N=Nc2ccc([N+](=O)[O-])cc2Cl)s1 | 4.47% (active) | -24.9% (active) | 6.11% (active) | 13% | 2.17% (active) | 0.397% (active) | 12.9% | 2.86% (active)
COc1c(N2CC3CCCNC3C2)c(F)cc2c(=O)c(C(=O)N/N=C/c3c[nH]c4ccccc34)cn(C3CC3)c12 (stereo not drawn) | 116% | 100% | 105% | 90.7% | 55% | 56.7% | 119% | 98.7%
CCN(CC)c1ccc(NC2=C(Cl)C(=O)c3nc(C)ccc3C2=O)cc1 | -36% (active) | 132% | -76% (active) | -29.3% (active) | -38.5% (active) | -63.8% (active) | 9.75% (active) | 101%
Cn1cc(-c2nnc(N)nc2-c2c[nH]c3ccc(F)cc23)c2cc(F)ccc21 | 26.1% | 71.2% | 94.8% | 59.8% | 30.4% | 62.1% | 93.1% | 74.5%
COc1cc(-c2nc(-c3ccccc3)[nH]c2-c2ccnc(NCCCNS(=O)(=O)c3cccc(F)c3)n2)ccc1Cl | 24.1% | 71% | 22.5% | 71.3% | 35.3% | 18.8% | 55.5% | 39.8%
